AMA1 RON2 block – qHTS for Inhibitors of AMA1-RON; Towards Development of Antimalarial Drug Lead: Primary Screen | Potency, µM (highest dose often 58.2 µM), usual class: inhibitors | 360,000 tested, 0.2% active | AID 720542, 2013 | AlphaScreen AMA1-biotinylated RON2 peptide binding | Plasmodium falciparum AMA1 (3D7) - RON2 peptide interaction; also: nearly all actives have a fitted effect of over 45% in size
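AMA1 (3D7) with his tag at 25 nM final met compounds first, then biotinylated RON2 peptide at 25 nM; detection used donor plus acceptor beads, 10 µg/mL apiece, read by AlphaScreen after 30 min at room temperature.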
AmpC detergent – qHTS Inhibitors of AmpC Beta-Lactamase (assay with detergent). Potency, µM (highest dose often 114 µM), usual class: inhibitors. AmpC hydrolysis of nitrocefin, absorbance 480 nm, 0.01% Triton. 370,000 tested, 0.041% active. AID 485294, 2010; also: nearly all actives have a fitted effect of over 25% in size
Target sequence (P00811 whole entry, looked up): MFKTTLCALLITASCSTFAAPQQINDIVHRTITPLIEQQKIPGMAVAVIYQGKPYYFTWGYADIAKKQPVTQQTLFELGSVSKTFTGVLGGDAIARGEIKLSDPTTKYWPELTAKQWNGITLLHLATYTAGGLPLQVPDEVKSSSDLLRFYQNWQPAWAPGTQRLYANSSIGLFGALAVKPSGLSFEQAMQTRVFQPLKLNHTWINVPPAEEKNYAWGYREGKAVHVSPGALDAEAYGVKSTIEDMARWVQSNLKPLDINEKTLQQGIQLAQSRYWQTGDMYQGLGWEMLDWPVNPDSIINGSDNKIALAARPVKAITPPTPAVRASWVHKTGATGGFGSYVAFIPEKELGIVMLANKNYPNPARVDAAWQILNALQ
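20 mM phosphate pH 7.0 + 0.01% (detergent screen) or 0.0001% Triton X-100; 5.3 nM AmpC reagent; cpd preinc 15 min RT; nitrocefin (800 uM stock) to start; A480 q20 s × 4 min; Activity was normalised to no-enzyme and no-compound control wells.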
AmpC inh no detg – qHTS Inhibitors of AmpC Beta-Lactamase (assay without detergent). AID 485341, 2010. AmpC nitrocefin hydrolysis, absorbance 480 nm, 0.0001% Triton. Potency, µM (top dose mostly 57.1 µM), hits mostly inhibitors. 330,000 tested, 0.52% active. P00811; also: nearly all actives have a fitted effect of over 20% in size
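20 mM phosphate pH 7.0 + 0.01% (detergent screen) or 0.0001% Triton X-100; 5.3 nM AmpC reagent; cpd preinc 15 min RT; nitrocefin (800 uM stock) to start; A480 q20 s × 4 min; Activity was normalised to no-enzyme and no-compound control wells.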
Pf growth 48h – Primary qHTS for delayed death inhibitors of the malarial parasite plastid, 48 hour incubation; Potency, µM (titrated, usually from 28.7 µM), hits mostly inhibitors; 310,000 tested, 5.9% active; P. falciparum luciferase growth in erythrocytes, 48 h
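Luminescence readout; reporter = integrated firefly luciferase in P. falciparum. RBC culture at 2% hematocrit, 0.1% parasitemia final, 37 C/5% CO2; decreased signal taken as growth inhibition.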
HCV inh – qHTS Assay for Inhibitors of Hepatitis C Virus (HCV); 340,000 tested, 3.4% active; Potency, µM (doses to about 41.8 µM), actives largely listed as inhibitors; AID 651820, 2012; Huh7.5.1 HCVcc-Cre infection, luciferase reporter, 44 h
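Seed cells (1,000/well) for 4 h; treat with compound and infect with HCVcc-Cre, moi about 0.5. Incubate 44 h, then detect luciferase activity.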
Pf growth 96h – Primary qHTS for delayed death inhibitors of the malarial parasite plastid, 96 hour incubation; P. falciparum luciferase reporter growth, 96 h; Potency, µM (series often up to 28.7 µM), most hits filed as inhibitors; 320,000 tested, 6.9% active
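P. falciparum expressing integrated firefly luciferase, in erythrocytes at 2% hematocrit, 0.05% parasitemia, incubated with compounds 96 h at 37 C, 5% CO2. Growth inhibition read as loss of luminescence; two-generation exposure targets delayed-death apicoplast inhibitors.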
Hits are given with their value; - = inactive; ? = inconclusive; . = no result shown; ! = not confirmed by another sample; [ ] = another dose, or the depositor's remark. The list is not random: actives were taken first. Their share in the collection is about 11%. Calls follow the shape of the dose curve; as a rule, active = well fitted curve in the direction sought with a large enough effect; inconclusive = small, poorly fitted or top-dose-only effect, or another doubt; inactive = no such curve, though single readings can be large; an effect the other way counts as inactive or inconclusive.

SMILES	AMA1 RON2 block	AmpC detergent	AmpC inh no detg	Pf growth 48h	HCV inh	Pf growth 96h
CN(Cc1ccccc1)c1ncnc2sccc12	-	-	-	-	8.9µM	-
O=C(/C=C/c1cn(-c2ccccc2)nc1-c1ccccc1)Nc1ccc(C(=O)O)cc1	-	-	-	-	-	-
Cc1nn(Cc2cccc(F)c2)c(C)c1NC(=O)c1ccc(COc2ccccc2Cl)cc1	-	-	-	13µM	10µM	.
COC(=O)c1ccccc1NC(=O)c1ccc2c(c1)CCN2S(=O)(=O)c1ccc(C)cc1	.	-	.	.	.	.
O=c1[nH]c(N2CCN(Cc3ccccc3)CC2)nc2c1CCC2	-	-	-	-	-	-
Cc1ccc(CNC(=O)Cn2c(=O)cc(-c3ccccc3)c3c(C)nn(C)c32)cc1	.	-	.	.	.	.
Cc1ccc(-c2csc(Nc3ccc(C(=O)O)cc3)[n+]2Cc2ccccc2)cc1	-	-	-	?	-	?
Cc1cc(Cl)ccc1OCCCC(=O)NO	-	-	-	?	7.1µM	.
O=C(CNc1ccc2ccccc2c1)N/N=C/c1ccc([N+](=O)[O-])o1	-	?	?	9.3µM	?	3.3µM
Cc1c(NS(=O)(=O)c2ccc3c(c2)NC(=O)CC(=O)N3)cccc1[N+](=O)[O-]	-	-	-	-	-	15µM
O=S(=O)(c1ccccc1)c1nnn2c1nc(N1CCN(c3ccccc3)CC1)c1cc(Cl)ccc12	.	-	.	.	.	.
CCC(=O)c1ccc(O)cc1	-	-	-	-	-[8.37 µM]	15µM!
O=C(c1cc(-c2ccccc2)nc2ccccc12)N1CCc2ccccc2C1	-	-	-	?	-	?
COc1ccccc1OCC(=O)N/N=C/c1cccc2cccnc12	-	-	-	-	-	13µM
CCOC(=O)c1c(S(=O)(=O)N2CCCC(C(=O)Nc3ccc(OCC)cc3)C2)c(C)n(C)c1C (stereo not drawn)	.	-	.	.	.	.
O=C(COc1ccccc1C(=O)N/N=C\c1ccc(O)c(O)c1)N/N=C/c1ccc(O)c(O)c1	?	?	40µM	?	-	?
Cc1cccc(NC(=O)CSc2ccc(-c3cccnc3)nn2)c1	-	-	-	?	?	12µM
CCN1C(=O)[C@H]2[C@@H](c3ccc(Cl)cc3)N3C(=O)CN(CC4CC4)C(=O)[C@@]3(C)[C@H]2C1=O	-	-	-	-	-	-
CC(C)C(=O)NC(Nc1cc(C(F)(F)F)ccc1Cl)C(Cl)(Cl)Cl (stereo not drawn)	-	-	-	?	-	13.1µM
COc1ccc(C(=O)N2CCC(c3nc(-c4ccc(S(=O)(=O)N5CCCC5)cc4)no3)CC2)cc1	.	-	.	.	.	.
CCCC(c1nnnn1Cc1ccc(OC)cc1)N1CCN(c2ccccc2)CC1 (stereo not drawn)	-	?	-	13µM	-	-
Cc1ccc(C2(CC(=O)N3CCCC3)CCOC(C(C)C)C2)cc1 (stereo not drawn)	-	?	-	.	-	?
CCOc1ccccc1Nc1nc(-c2sc(NC(=O)c3ccccc3)nc2C)cs1	.	-	-	7.38µM	.	?
CCOC(=O)C1=C(C)Nc2ccccc2N=C1NC(=O)c1cccc(S(=O)(=O)N(C)C)c1	-	-	-	.	-	-
Cc1cc(C(=O)N[C@H](c2ccccc2)[C@@]2(C)C[C@@H]2[C@@H](C)C(=O)Nc2ccc3ccccc3c2)n(C)n1	-	?	-	2.6µM	?	3.7µM
SMILES	AMA1 RON2 block	AmpC detergent	AmpC inh no detg	Pf growth 48h	HCV inh	Pf growth 96h
O=C(CC1N=C2c3ccccc3N=C(SCc3ccc(Cl)cc3)N2C1=O)NCCc1ccccc1 (stereo not drawn)	.	-	.	.	.	.
O=C(Nc1ccc(F)cc1Cl)c1cnc(N2CCOCC2)c2ccccc12	.	-	.	.	.	.
Cc1ccc(-n2c(SCC(=O)N3CCN(c4ccccn4)CC3)nnc2N2CCCC2)cc1	-	-	-	9.3µM	-	8.3µM
Cn1cccc1Cc1nnc(SCC(=O)N2CCCc3ccccc32)n1-c1ccc(F)cc1	-	?	-	?	-	8.28µM
CCCCOc1ccc(C2c3c(oc4ccc(C)cc4c3=O)C(=O)N2CCCN(C)C)cc1OCC (stereo not drawn)	.	-	.	.	.	.
O=C(c1cccc(F)c1)N1CCC(c2nc3ccccc3s2)CC1	-	-	-	-	?	4.15µM
CCOC(=O)C1CCN(S(=O)(=O)c2cc3c4c(c2)CC(=O)N4CCC3)CC1	.	-	.	.	.	.
Cc1ccc(C)c(/C=N/NC(=S)NC(C)C)c1	-	?	-	?	?	13µM
COc1ccccc1N1CCN(C2CCN(C(=O)c3cccc(F)c3)CC2)CC1	-	-	-	-	-	13.1µM
CCC(C)n1c(=O)c2sccc2n2c(CCCC(=O)NCc3ccccc3Cl)nnc12 (stereo not drawn)	.	-	.	.	.	.
COc1ccccc1C(=O)NCC(c1cccs1)N1CCc2ccccc21 (stereo not drawn)	?	-	-	12µM	?	3.7µM
Cc1ccc(CN(C(=O)c2cc(=O)c3cc(Cl)c(C)cc3o2)C2CCS(=O)(=O)C2)cc1 (stereo not drawn)	-	-	-	?	-	4.65µM
CC(=O)N1N=C(c2cccc([N+](=O)[O-])c2)OC1(C)c1cccs1 (stereo not drawn)	-	-	-	-	?	-
O=C(CN1c2cccc3cccc(c23)S1(=O)=O)Nc1ccc(S(=O)(=O)N2CCOCC2)cc1	-	-	?	?	-	13µM
CCCc1nc(N2CCCC2)c(C#N)c2c1CCCC2	-	-	-	-	?	?
CC(C)N(C(=O)[C@H]1C[C@H](CC(=O)NCCCN(C)C)C(=O)N2CCc3c([nH]c4ccc(Cl)cc34)[C@]12C)C(C)C	-	.	-	.	10µM	.
COC(=O)c1ccc(Cl)cc1NC(=O)N1CCC(CN2CCC(C)CC2)CC1	.	-	.	.	.	.

Screening data from PubChem.
